Results reported in PubChem BioAssay (NCI).
Compounds without any hit were thinned out: in the full panel of roughly 83,000, 20% have a hit.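 The test compound was applied at a single concentration to cells in 96-well plates for 48 hours, and percent growth was recorded.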 Values without a mark were called inactive. Active and inactive are the calls of the source. The calls were made as follows: active = growth percent below 10; inactive = the rest.

Experiments:
Test in all cases: NCI-60 one-dose screen, 48 h (100 = growth as untreated, 0 = no growth, -100 = all killed)
Settings in all cases: 10 µM unless noted
SK-MEL-2 melanoma = tested on: SK-MEL-2 melanoma
EKVX NSCLC = tested on: EKVX NSCLC
SN12C renal = tested on: SN12C renal
UO-31 renal = tested on: UO-31 renal
TK-10 renal = tested on: TK-10 renal
ACHN renal = tested on: ACHN renal
CAKI-1 renal = tested on: CAKI-1 renal
CCRF-CEM leukemia = tested on: CCRF-CEM leukemia
MOLT-4 leukemia = tested on: MOLT-4 leukemia
SR leukemia = tested on: SR leukemia
RPMI-8226 leukemia = tested on: RPMI-8226 leukemia
OVCAR-8 ovarian = tested on: OVCAR-8 ovarian
OVCAR-5 ovarian = tested on: OVCAR-5 ovarian
OVCAR-4 ovarian = tested on: OVCAR-4 ovarian
SK-OV-3 ovarian = tested on: SK-OV-3 ovarian
IGROV1 ovarian = tested on: IGROV1 ovarian
OVCAR-3 ovarian = tested on: OVCAR-3 ovarian
HS 578T breast = tested on: HS 578T breast
NCI/ADR-RES ovarian = tested on: NCI/ADR-RES ovarian
A498 renal = tested on: A498 renal

SMILES | growth (SK-MEL-2 melanoma) | growth (EKVX NSCLC) | growth (SN12C renal) | growth (UO-31 renal) | growth (TK-10 renal) | growth (ACHN renal) | growth (CAKI-1 renal) | growth (CCRF-CEM leukemia) [%] | growth (MOLT-4 leukemia) | growth (SR leukemia) | growth (RPMI-8226 leukemia) | growth (OVCAR-8 ovarian) | growth (OVCAR-5 ovarian) | growth (OVCAR-4 ovarian) | growth (SK-OV-3 ovarian) | growth (IGROV1 ovarian) | growth (OVCAR-3 ovarian) | growth (HS 578T breast) | growth (NCI/ADR-RES ovarian) | growth (A498 renal)
Cc1cc(C)c(C=O)c(C)c1 | 106% | 101% | 103% | 86.3% | 103% | 108% | 94.1% | 78.6 | 85% | 105% | 89.8% | 94.2% | 98.5% | 108% | 74.7% | 111% | 107% | 104% |  | 
CC(C)(C#N)N1CCN(c2ccccc2Cl)CC1 | 103% | 97.2% | 108% | 81.8% | 104% | 109% | 94.5% | 100 | 97.8% | 101% | 105% | 93.9% | 97.2% | 119% | 103% | 106% | 101% | 96.4% | 98.8% | 
COc1cc(-c2cc(=O)oc3cc(O)ccc23)c(OC)c2c1OCO2 | 96.6% | 90.6% | 84% | 72.2% | 108% | 91.2% | 76.9% |  | 100% | 84.2% | 60.2% | 91.6% | 91.6% |  | 125% | 91.5% | 92.7% | 81.9% | 92.6% | 94.6%
COc1cc(CNC(=O)CCCCC[P+](c2ccccc2)(c2ccccc2)c2ccccc2)c(OC)c2c1OCO2 | 60.3% | 71.8% | 75.4% | 92.3% | 84.3% | 106% | 89.4% |  | 99.2% | 22.9% | 1.67% (active) | 75.3% | 99.5% | 23.7% | 127% | 41.8% | 44.5% | 78% | 105% | 78.8%
COc1ccc(/C=C(/c2ccccc2)[N+](=O)[O-])cc1 | -49.7% (active) | -29.6% (active) | -38.4% (active) | -100% (active) | -83.2% (active) | -97.4% (active) | -88.3% (active) |  |  | -19.1% (active) | -28% (active) | -7.29% (active) | -59.6% (active) | -59.5% (active) | 9.1% (active) | -26.1% (active) | -96.5% (active) | 14.4% | 7.74% (active) | 10%
COc1ccccc1/C=C1\Oc2cc(OCCCN3CCCC3)ccc2C1=O | 102% | 90.6% | 86.9% | 77.9% | 104% | 97.4% | 77.8% |  | 93.3% | 46.9% | 107% | 93.7% | 84.2% | 89% | 108% | 92.3% | 94.8% | 83.7% | 84.6% | 77.3%
COc1ccc(-c2c[nH]c(C(=O)O)c2-c2cc(OC)c3c(c2OC)OCO3)cc1 | 109% | 105% | 99.9% | 90.3% | 116% | 100% | 86.4% |  | 102% | 106% | 140% | 101% | 96.5% | 100% | 119% | 103% | 109% | 99.9% | 99.2% | 95%
Clc1nc(Cl)c2ncn(CC3(Cn4cnc5c(Cl)nc(Cl)nc54)COC3)c2n1 | -76% (active) | -71.6% (active) | -86.6% (active) | -97.7% (active) | -93.2% (active) | -98.7% (active) | -87.8% (active) |  | -66.8% (active) | -76.1% (active) | -63.5% (active) | -83.7% (active) | -86% (active) | -87.9% (active) | -99.8% (active) | -93.3% (active) | -93.3% (active) | -43.8% (active) | -57.4% (active) | -88.6% (active)
N#CC1=C(N)Oc2c(ccc3ccccc23)C1c1ccc([N+](=O)[O-])cc1 (configuration not stated) | 86% | 76.9% | 90.4% | 54.7% | 145% | 90.3% | 41.6% | 66.9 | 58.6% | 20.2% | 89.5% | 93.3% | 95.7% | 90.8% | 80% | 50.4% | 76.5% | 87.5% |  | 
CC(=O)N1c2ccccc2NC2=C(C(=O)N(Cc3ccccc3)C2(C)C)C1c1ccco1 (configuration not stated) | 16.9% | 35.4% | 35.9% | 52.5% | 54.9% | 33.5% | 43% | 24.1 | 28.6% | 23.3% | 23.4% | 26.1% | 25.9% | 48.8% | 22.7% | 26.8% | -7.66% (active) | 10.7% |  | 
CCOC(=O)N1CCN(CCCCl)CC1 | 103% | 98.2% | 99% | 89.5% | 92.1% | 97.4% | 101% | 110 | 98.7% | 97.1% | 114% | 98.8% | 93.3% | 109% | 126% | 97.1% | 119% | 108% |  | 
CC[C@H](CC[C@@H](C)[C@H]1CC[C@H]2[C@@H]3CC=C4C[C@@H](OCCc5nn[nH]n5)CC[C@]4(C)[C@H]3CC[C@]12C)C(C)C | 111% | 102% | 108% | 99.5% | 101% | 105% | 105% | 103 | 100% | 105% | 113% | 108% | 108% | 104% | 96.8% | 100% | 103% | 113% |  | 
CCN1C(=O)N(CC)C2NC(SC)=NC21 (configuration not stated) | 111% | 97.6% | 95.9% | 89.7% | 115% | 99.8% | 87.9% |  |  | 107% | 157% | 104% | 88.9% | 103% |  | 102% | 102% | 94.1% | 99.7% | 90.2%
COc1cccc2cc(-c3cc4ccccc4[nH]3)/c(=N/C(=S)Nc3ccc(C)cc3)oc12 | 85% | 60.9% | 77.6% | 85.3% | 94.3% | 27.9% | 19.2% |  | 101% | 123% | 114% | 54% | 89.4% | 34.6% | 64.7% | 58.2% | 81.2% | 14.1% | 50.8% | 63%
O=C(N/N=C/c1ccncc1)c1ccccc1Nc1cccc(C(F)(F)F)c1 | 99.3% | 91.7% | 90.8% | 60.9% | 102% | 90.5% | 117% |  | 72.2% | 4.74% (active) | 52.3% | 79.1% | 89.5% | 66% | 86.4% | 86.8% | 64.7% | 103% | 70.7% | 71.9%
CS(=O)(=O)Nc1cc(-c2ccc3ncnc(Nc4ccc5[nH]ncc5c4)c3c2)cnc1Cl | 63.1% | 62.3% | 67.8% | 64.1% | 65.6% | 83.8% | 51.9% |  | 75.3% | 63.2% | 102% |  |  | 84.7% | 76% | 42.5% | 59.2% | 21.7% | 91.2% | 24.5%
O=C(/C=C\c1ccc(OCCCCCC[P+](c2ccccc2)(c2ccccc2)c2ccccc2)cc1)c1ccc2c(c1)OCCO2 | -42.9% (active) | 23.9% | 2.08% (active) | 4.82% (active) | -9.1% (active) | 5.03% (active) | 2.91% (active) |  | -20.6% (active) | -18.9% (active) | -41.7% (active) | 1.04% (active) | 13.9% | -3.06% (active) | -23.8% (active) | 5.29% (active) | -27% (active) | 7.53% (active) | 78.1% | -30% (active)
